# Reference: PubChem BioAssay AID651965 (National Center for Advancing Translational Sciences (NCATS), 2013)
# About 6,400 (1.9%) of roughly 340,000 compounds were called active. Not shown: some 4% with an inconclusive outcome. The list comes from a sample in which actives are over-represented; it also holds similar structures and randomly drawn compounds. Values without a mark were called inactive. Calls come from the whole dose curve; as a rule, active = well fitted falling curve with a large enough effect; inconclusive = small, poorly fitted or top-dose-only effect; inactive = no such curve, though single readings can be large or run the other way.
# Molecular target: ATP-dependent Clp protease proteolytic subunit (Bacillus subtilis (strain 168)) (UniProt P80244)
# Test: qHTS Assay for Activators of ClpP; note: the source files actives as falling curves though it sought activators and does not explain the sign; nearly all actives have a fitted effect of over 65% in size
# Settings: purified B. subtilis ClpP, FRET peptide cleavage, 20 min; series mostly up to 57.5 µM; activity change, negative = active: at the top concentration
# In short: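 Purified B. subtilis ClpP, 10 microg/mL final in Tris/HCl pH8 with KCl, BSA, glycerol and Tween-20, cleaved an Abz/nitrotyrosine-quenched decapeptide. Fluorescence (ex 320, em 430) was read at 0 and 20 min at room temperature. Delta was normalized to 5.8 microM ADEP and DMSO/no-enzyme controls.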
# Potency is the fitted concentration of half-maximal effect.
# Chain of ATP-dependent Clp protease proteolytic subunit (Bacillus subtilis (strain 168)) (P80244 whole entry, looked up): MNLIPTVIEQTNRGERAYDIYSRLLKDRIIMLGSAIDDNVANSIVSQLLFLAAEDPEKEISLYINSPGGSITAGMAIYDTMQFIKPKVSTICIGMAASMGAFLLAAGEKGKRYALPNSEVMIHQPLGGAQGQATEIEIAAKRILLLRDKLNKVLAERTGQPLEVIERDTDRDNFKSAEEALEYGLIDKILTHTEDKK
Structure (SMILES),"activity change, negative = active",Potency
Cc1ccc(-c2ccc(CCC(=O)O)n2-c2ccc(C(N)=O)cc2)cc1,-3.92%,–
CCCC1OC23CCCCC2C(C#N)(C#N)C1(C#N)C(=N)O3 (stereo unspecified),–,20 µM (active)
O=C(c1cnn2c1NC(=C1CC1)C=C2C(F)F)N1CCc2ccccc2C1,0.979%,–
CCCOc1ccc(-c2cccc(NS(=O)(=O)c3ccccc3)c2)nn1,-0.0705%,–
Cc1cc(C)n2nc(C(=O)OCC(=O)N(CCC#N)c3ccc(F)cc3)nc2n1,-2.14%,–
O=C(CCC1CCCN(C(=O)Cc2ccc(F)cc2)C1)N1CCN(c2ccccn2)CC1 (stereo unspecified),-1.11%,–
COc1ccc(CCNC(=O)c2cc3cccc4c3n2CC(C)S4)c(OC)c1OC (stereo unspecified),–,31.6 µM (active)
COc1ccc2sc(-c3ccccc3OC)c(-c3ccc(OCCN4CCCC4)cc3)c2c1,-7.61%,–
Cc1nc2c(OCc3cccc(Cl)c3)cccn2c1N(C)CC1CC1,-11.2%,–
Cc1cc(OCC(=O)Nc2nccs2)c2c(C)c(C)c(=O)oc2c1,–,31.6 µM (active)
O=C(Nc1ccc2oc(-c3ccc4ccccc4c3)nc2c1)c1cccs1,–,3.55 µM (active)
Cc1cccc(C)c1-n1nnnc1C1(C)CCC(=O)N1CCOc1ccccc1 (stereo unspecified),2.41%,–
O=C(Nc1ccc(F)cc1)C(CCc1ccccc1)N1CCN(CC(=O)N2CCCC2)CC1 (stereo unspecified),1.39%,–
CCCCN1C(=O)C(CC(=O)NCc2cccs2)CC(C(=O)N2CCCCCC2)=C1C (stereo unspecified),2.09%,–
CC1=C(C)CC2C(=O)N(c3cccc4ccccc34)C(=O)C2C1 (stereo unspecified),-0.206%,–
CCc1ccc2[nH]c(=O)c(Cc3ccccc3)c(O)c2c1,3.85%,–
O=C1NC(Cc2ccccc2)c2nc3ccc(Br)cc3c(=O)n2-c2cc3ccccc3cc21 (stereo unspecified),-10.4%,–
CCOC(=O)N1CCN(C(c2ccnc3ccccc23)c2nnnn2-c2c(C)cccc2C)CC1 (stereo unspecified),1.38%,–
Cc1ccc(Cn2ccc(NC(=O)C3C4CCC(C4)C3C(=O)O)n2)cc1 (stereo unspecified),-28.6%,–
O=C(NCc1ccc(F)cc1)c1ccc2nc(N3CCCCC3)sc2c1,–,35.5 µM (active)
CC(C)C[C@H]1CNC(=S)N1C[C@H]1CCCN1C[C@H](Cc1ccc(O)cc1)N1C[C@H](Cc2ccc(O)cc2)N(CC2CCCCC2)C1=S,1.83%,–
O=C(O)c1ccc(/C=N/NC(=O)c2ccc(Br)cc2)cc1,-2.02%,–
NC(=O)Cc1ccc2c(c1)[nH]c1ccccc12,-19.7%,–
CCN(CC)CCn1c(N)c(S(=O)(=O)c2ccccc2)c2nc3ccccc3nc21,3.65%,–

Structure (SMILES),"activity change, negative = active",Potency
CC1(c2ccccc2)CC(C)(C)N(C(=O)c2cc([N+](=O)[O-])cc([N+](=O)[O-])c2)c2ccccc21 (stereo unspecified),0.813%,–
CCCNC(=O)c1cc(C2CCCN(C(=O)c3ccc4c(c3)CCO4)C2)on1 (stereo unspecified),1.78%,–
CC(=O)Oc1ccc(NC(=O)CCC2CCCCC2)c(C(=O)O)c1,–,22.4 µM (active)
CN(C)CCCOc1ccc(-c2ccc3nccn3c2)cn1,-24.3%,–
Cc1ccc(C(=O)N/C(=C/C=C/c2ccccc2)C(=O)NCc2ccco2)cc1,-5.07%,–
CN(C)Cc1ccc(F)cc1Sc1cc(Cl)ccc1Cl,–,12.6 µM (active)
CCOC(=O)c1cc(C(C)C)sc1NC(=O)COC(=O)c1nccnc1N,–,20 µM (active)
O=C(NC1CCCCCC1)C1CCN(C(=O)c2ccc(Cl)cc2)CC1,0.752%,–
CCN1CCN(C(=O)Cn2nc(C)n3c(cc4c(OC)cccc43)c2=O)CC1,3.98%,–
CN(Cc1ccccc1)C(=O)c1cc2c(=O)n(C)c3ccccc3c2s1,-25.1%,–
O=C(CN1CCCC1)Nc1sc2c(c1C(=O)Nc1ccccc1)CCCC2,–,28.2 µM (active)
Cn1c(NC(=O)c2ccccc2)nc2ccccc21,0.103%,–
O=C(COC(=O)c1ccccc1OCCOc1ccccc1)Nc1cccc(Br)c1,0.0233%,–
CC1(C(=O)NS(=O)(=O)c2cccc(OC(F)F)c2)CCN1C(=O)C1CC1 (stereo unspecified),1.45%,–
CCS(=O)(=O)Nc1cccc(-c2cc(-c3ccccc3)c3cc(C)ccc3n2)c1,–,31.6 µM (active)
Cc1noc(C)c1S(=O)(=O)N(C)C[C@H]1OCCCC[C@@H](C)Oc2ccc(NC(=O)CCCN(C)C)cc2C(=O)N([C@H](C)CO)C[C@@H]1C,0.472%,–
CCCCOCCCNC(=O)C[C@@H]1C[C@@]2(C(=O)OC)CCCCC=C2N(CCC2=CCCCC2)C1=O,1.12%,–
OC[C@H]1O[C@@H](c2nc(-c3nc(-c4ccc(F)cc4)no3)cs2)[C@H](O)[C@@H](O)[C@H]1O,-1.14%,–
COc1cccc(-c2cnc3c(NC(C)=O)cc(-c4cc(F)ccc4OC)cn23)c1,-4.6%,–
CCOC(=O)[C@]12CCCC=C1N(CCC1=CCCCC1)C(=O)[C@H](CC(=O)N1CCCCC1)C2,0.0448%,–
C=C1C=C(C(F)F)n2ncc(C(=O)NCCc3ccccc3OC)c2N1,-9.27%,–
Cc1ccc(-c2cc(C(F)(F)F)n3ncc(C(=O)N4CCCCC4c4cccnc4)c3n2)cc1 (stereo unspecified),-17.6%,–
Cc1ccc(-c2cnc(C(O)c3cc(Cl)cc(Cl)c3)[nH]2)cc1 (stereo unspecified),1.37%,–
COc1ccc(CCCNC(=O)C2Cc3c(-c4cccc(C(N)=O)c4)ccnc3O2)cc1 (stereo unspecified),-4.14%,–

Structure (SMILES),"activity change, negative = active",Potency
Fc1ccc2cnc(-c3ccccc3)cc2c1,-20%,–
COc1cccc(NC(=O)Nc2ccc(F)cc2)c1,-0.16%,–
CN(Cc1cn(Cc2ccc(C(F)(F)F)cc2)nn1)C1CN(Cc2cn(Cc3ccc(C(F)(F)F)cc3)nn2)S(=O)(=O)C1 (stereo unspecified),2.25%,–
CC1(C)CC(=O)c2cc(OCC(=O)NCC3CCCO3)ccc2O1 (stereo unspecified),–,11.2 µM (active)
CCCCC[C@@H]1C=C(C(=O)OCC)[C@H](c2ccccc2)N1S(=O)(=O)c1ccc(C)cc1,-13.2%,–
O=C(COc1ccccc1Cl)Nc1ccc2nc(SCC(=O)N3CCCC3)sc2c1,-14.3%,–
CCOC(=O)C1(C)CCCN(C(=O)c2cccc(Cl)c2)C1 (stereo unspecified),2.42%,–
COc1ccc(CSc2nnnn2-c2ccc(C(=O)O)cc2)cc1,1.38%,–
CN(CCO)C(=O)c1nc[nH]c1C(=O)N(C)Cc1ccccc1,2.81%,–
COc1ccc(Cl)cc1-n1c(CCC(=O)O)ccc1-c1ccc(C)cc1,0.0453%,–
COc1ccc(NC(=O)C2Cc3c(-c4cccc(NC(C)=O)c4)ccnc3O2)cc1OC (stereo unspecified),-10.8%,–
COc1ccc(-c2cn3ccc(C)cc3n2)cc1,4.16%,–
CC(C)(C)C1CCC(=NNC(=O)c2ccc(Br)o2)CC1 (stereo unspecified),-0.0122%,–
Cc1ccc(C2=NN(C(=O)COc3ncnc4ccccc34)C(c3ccco3)C2)cc1 (stereo unspecified),0.222%,–
O=C(CC[C@H]1O[C@@H](n2ccc(=O)[nH]c2=O)[C@H](O)[C@@H]1O)N[C@H](Cc1ccccc1)C(=O)NCc1ccco1,-1.61%,–
O=C(OCC(=O)N1CCN(C(=O)c2ccco2)CC1)c1ccc(Cl)c(Cl)c1,-1.7%,–
O=C(Nc1ccc2c(c1)OCCO2)C(C1CC1)N1CCC(Cc2ccccc2)CC1 (stereo unspecified),-0.169%,–
CCN1C(=O)[C@H]2[C@@H](c3ccccc3)N[C@]3(CCCN(Cc4ccc(C)cc4)C3=O)[C@H]2C1=O,–,inactive
Cc1nccn1-c1ccc(NC(=O)[C@H]2O[C@@H](n3ccc(=O)[nH]c3=O)[C@H](O)[C@@H]2O)cc1,2.72%,–
Cc1cc(NC(=O)CSCC(=O)NC(C)c2ccccc2)no1 (stereo unspecified),-3.37%,–
CCn1nc(C(=O)NNS(=O)(=O)c2cc(/C=C/C(=O)O)cc(OC)c2OC)c2ccccc2c1=O,–,5.62 µM (active)
COc1ccc(CC(N)c2csc(NC(=O)Nc3ccc(C(C)C)cc3)n2)cc1 (stereo unspecified),-0.479%,–
Cc1ccc(C)c(C(O)c2ncc(-c3cccc4ccccc34)[nH]2)c1 (stereo unspecified),4.92%,–
CC(C(=O)O)N1C(=O)c2cccc3cccc1c23 (stereo unspecified),-2.92%,–

Structure (SMILES),"activity change, negative = active",Potency
Cc1cc(C)c(C2C3=C(Nc4c2c(C)nn4-c2ccccn2)c2ccccc2C3=O)c(C)c1 (stereo unspecified),-1.74%,–
COc1nc(-c2ccc(Cl)cc2)ccc1-c1noc(-c2cccs2)n1,–,14.1 µM (active)
COc1cccc(CNC(=O)[C@@H]2CCCN2C(=O)[C@@H]2CCCN2C(=O)c2ccccc2)c1,-3.48%,–
O=c1[nH]cnc2c1c(-c1ccccc1)cn2-c1ccc(F)cc1,-3.07%,–
CC1(c2cccc([N+](=O)[O-])c2)CC(C)(C)N(C(=O)c2ccccc2)c2ccccc21 (stereo unspecified),-0.902%,–
CCC(=O)Nc1ccc2nc(SCC(=O)N3CCc4ccccc43)sc2c1,7.24%,–
CCN(CC)C(=O)C1=C(C)N(Cc2ccc(OC)cc2)C(=O)C(CC(=O)NCc2ccco2)C1 (stereo unspecified),-2.92%,–
O=[N+]([O-])c1ccc(/C=C/c2ccc3cccnc3c2)cc1,-3.98%,–
Cc1[nH]c2ccccc2c1C(=O)c1cc([C@H](NC(=O)OC(C)(C)C)C(C)C)sc1N,-1.88%,–
CCCCc1c(-c2ccc(Br)cc2)ncn1CCc1ccccc1OC,1.63%,–
CCCCN(C(=O)c1ccc(C)o1)c1c(N)n(CCCC)c(=O)[nH]c1=O,0.476%,–
Cc1ccnc(N2CCC(C(=O)NC3CCCCCC3)CC2)n1,–,25.1 µM (active)
COc1ccccc1-c1nnc(-c2ccc(F)cc2)o1,-0.414%,–
OC[C@@H]1CN(Cc2ccc(F)cc2)C[C@H](n2cnc3c(NC4CCCC4)ncnc32)O1,-1.01%,–
O=C(c1cccs1)N1C[C@H](n2cc(C3CC3)nn2)[C@@H](O)C[C@@H]1c1ccccc1,0.507%,–
CC(C)n1c(-c2cccs2)nc2ccccc21,–,3.98 µM (active)
CN[C@H]1C[C@H]2c3cc(Oc4ccccc4C)ccc3CCN2C(=O)[C@H]1[C@H](C)O,-4.92%,–
COc1cc(C(O)c2nc(-c3cccc(C(=O)O)c3)cs2)ccc1F (stereo unspecified),3.5%,–
O=C(CSC1=Nc2ccccc2C2=NC(c3ccccc3)C(=O)N12)NCC1CCCO1 (stereo unspecified),–,17.8 µM (active)
COC(=O)[C@@]12C[C@@H](CC(=O)N3CCCCC3)C(=O)N(Cc3ccc4c(c3)OCO4)C1=CCC(C)(C)C2,0.0879%,–
Cc1csc[n+]1CCC1CCCCC1,-0.672%,–
COCCN(CCOC)c1nc(N)c2c(N)nc3c(c2c1C#N)CC(=O)N3Cc1ccc(Cl)cc1,–,3.16 µM (active)
C=CCOc1ccc(/C=C/C(=O)OCC(=O)NCC2CCCO2)cc1 (stereo unspecified),3.23%,–
Cc1cc(=O)[nH]c(SCc2cc(Cl)ccc2OC(F)F)n1,-0.513%,–
